Assay outcomes: PubChem BioAssay, National Center for Advancing Translational Sciences (NCATS)
AMA1-RON2 inh – qHTS for Inhibitors of AMA1-RON; Towards Development of Antimalarial Drug Lead: Primary Screen; AID 720542, 2013; Potency, µM (top dose mostly 58.2 µM), usual class: inhibitors; Plasmodium falciparum AMA1 (3D7) - RON2 peptide interaction; actives 0.2% (n = 360,000); AlphaScreen AMA1-biotinylated RON2 peptide binding; note: nearly all actives have a fitted effect of over 45% in size
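AMA1 (3D7) with his tag at 25 nM final met compounds first, then biotinylated RON2 peptide at 25 nM; detection used donor plus acceptor beads, 10 µg/mL apiece, read by AlphaScreen after 30 min at room temperature.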
Pf growth 48h – Primary qHTS for delayed death inhibitors of the malarial parasite plastid, 48 hour incubation. Potency, µM (highest dose often 28.7 µM), most hits filed as inhibitors. P. falciparum luciferase growth in erythrocytes, 48 h. actives 5.9% (n = 310,000). AID 504832, 2011
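Here the parasites carry a stable luciferase gene and grow inside erythrocytes in Albumax-based RPMI medium with compound for one erythrocytic cycle. Activity is scored as loss of luminescent signal.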
Pf growth 96h – Primary qHTS for delayed death inhibitors of the malarial parasite plastid, 96 hour incubation; AID 504834, 2011; actives 6.9% (n = 320,000); P. falciparum luciferase reporter growth, 96 h; Potency, µM (titrated, usually from 28.7 µM), most hits filed as inhibitors
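P. falciparum expressing integrated firefly luciferase grown in erythrocytes (2% hematocrit, 0.05% parasitemia final) with compounds for 96 hours at 37 C, 5% CO2. Growth inhibition read as loss of luminescence after adding luciferase detection reagent.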
HCV inhibitor – qHTS Assay for Inhibitors of Hepatitis C Virus (HCV) | Huh7.5.1 HCVcc-Cre infection, luciferase reporter, 44 h | AID 651820, 2012 | Potency, µM (doses to about 41.8 µM), most hits filed as inhibitors | actives 3.4% (n = 340,000)
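Reporter virus HCVcc-Cre (~0.5 moi) infects cells exposed to compound; seeding density 1,000 cells/well with 4 h settling beforehand. Luminescence, 15 sec read, taken 44 h post-infection following a 15 min RT substrate incubation.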
Each line names hits and unclear results; the compound was inactive in the other large screens. The list is not random: actives were taken first. Their share in the collection is about 11%. Calls come from the whole dose curve; as a rule, active = well fitted curve in the direction sought with a large enough effect; inconclusive = small, poorly fitted or top-dose-only effect, or another doubt; inactive = no such curve, though single readings can be large; an effect the other way counts as inactive or inconclusive.

CC1CCN(Cc2c(C(=O)N/N=C/c3cc(Cl)ccc3O)nnn2-c2nonc2N)CC1	Pf growth 48h inconclusive, HCV inhibitor 10µM
CCOC(=O)c1cc(-c2ccncc2)nc2c1c(C)nn2-c1ccccn1	Pf growth 48h 5.9µM, Pf growth 96h 13µM, HCV inhibitor 7.9µM
O=C(N/N=C/c1ccncc1)c1cccc(NC(=O)c2ccc(Cl)cc2)c1	Pf growth 48h 13µM, Pf growth 96h inconclusive
COC(=O)CCCC1=CC2=C(c3ccccc3)C(=O)C(C)(OC(=O)C3CCCC3)C(=O)C2=CN1CCc1c[nH]c2ccccc12 (centres undefined)	Pf growth 48h inconclusive, Pf growth 96h inconclusive, HCV inhibitor inconclusive
Cn1nc(-c2ccc(Cl)cc2)c2cc(C(=O)N3CCOCC3)sc21	none (no result: Pf growth 48h)
O=C(NCCC(F)(F)F)c1cccc2c(-c3ccc(F)c(F)c3)coc12	none (no result: Pf growth 48h, Pf growth 96h, HCV inhibitor)
O=C(NCc1ccccc1)c1ccc(NC(=O)C2CCC2)cc1	HCV inhibitor inconclusive (no result: Pf growth 48h, Pf growth 96h)
O=C(NCCN1CCCC1)c1ccc2c(c1)N(Cc1cccc(Cl)c1)C(=O)c1ccccc1S2(=O)=O	Pf growth 48h 8.28µM, HCV inhibitor inconclusive
Cc1cccc(OCC(=O)NNC(=O)CCc2ccccc2)c1	none
COc1ccc(NC(=O)CSc2nnc(-c3ccccc3Cl)n2Cc2ccco2)c(OC)c1	Pf growth 48h inconclusive (no result: Pf growth 96h)
O=[N+]([O-])c1cnc(Sc2ccncn2)c([N+](=O)[O-])c1	none (no result: Pf growth 48h, Pf growth 96h, HCV inhibitor)
CCN(C(=O)C1CCN(c2nc(-c3ccc(OC)cc3)no2)CC1)c1ccc(OC)cc1	Pf growth 48h 9.28µM, HCV inhibitor 8.91µM
CSc1cccc(NC(=S)N2CCCN(Cc3cccc(Cl)c3)C2)c1	Pf growth 48h 10.4µM, HCV inhibitor inconclusive
Cc1nc(Nc2cccc(C(C)O)c2)c2nnn(Cc3ccccc3F)c2n1 (centres undefined)	HCV inhibitor inconclusive
CCn1c(=O)c(C(=O)NCCc2ccc(OC)c(OC)c2)c(O)c2ccccc21	Pf growth 48h inconclusive, Pf growth 96h 10.4µM, HCV inhibitor inconclusive
CSc1nc(NCc2ccco2)c2c3c(sc2n1)CN(C)CC3	Pf growth 48h 2.9µM (no result: AMA1-RON2 inh, HCV inhibitor)
O=P(c1ccccc1)(c1ccccc1)c1ccccc1C(Br)Br	none (no result: Pf growth 48h, Pf growth 96h, HCV inhibitor)
O=[N+]([O-])C(/C=C(/Cl)[N+](=O)[O-])=C(N1CCCCC1)N1CCCCC1	Pf growth 48h 8.3µM, Pf growth 96h 5.2µM
CCCCNC(=O)C1C2C=CC(C2)C1C(=O)O (centres undefined)	none
CC(=O)N1c2ccc(S(=O)(=O)NCC3CCC(C(=O)N4CC(C)CC(C)C4)CC3)cc2CC1C (centres undefined)	Pf growth 48h inconclusive, Pf growth 96h inconclusive, HCV inhibitor 14.1µM
Cc1noc(C)c1CSCC(=O)Nc1cc(Cl)ccc1N1CCCCC1	Pf growth 48h inconclusive, Pf growth 96h 6.6µM, HCV inhibitor 10µM
COc1ccc(N(CC(=O)NCCSCc2ccc(C)cc2)S(=O)(=O)c2ccccc2)cc1	Pf growth 96h inconclusive, HCV inhibitor inconclusive
c1ccc(N2CCN(c3nc4ccccc4n4cnnc34)CC2)cc1	Pf growth 96h 4.1µM (no result: Pf growth 48h)
O=C(c1sc2ccccc2c1Cl)N1CCC2(CC1)OCCO2	none
CCCCCCc1cc2cc(C(=O)Nc3ccccc3)c(=O)oc2cc1O	Pf growth 48h inconclusive, Pf growth 96h inconclusive, HCV inhibitor 4.5µM
COc1ccc(-c2cc3cc(-c4cc(OC)c(OC)c(OC)c4)ccc3o2)cc1	HCV inhibitor inconclusive
Cc1cc(NC(=O)/C=C/C(=O)N(CC(=O)NC2CCCC2)c2cccc3ccccc23)no1	Pf growth 48h 10µM
CC(NC(=O)c1ccccc1F)C12CC3CC(CC(C3)C1)C2 (centres undefined)	Pf growth 48h inconclusive
CC(C)Oc1ccc(S(=O)(=O)N2CCCCC2)cc1NC(=O)C1=NN(c2ccccc2)C(=O)CC1	none (no result: Pf growth 48h, Pf growth 96h, HCV inhibitor)
O=C(OCc1c(F)cccc1Cl)c1cnc(Cl)c(Cl)c1	HCV inhibitor 10µM
CCOC(=O)c1oc2ccccc2c1CN1CCN(C)CC1	Pf growth 96h 13µM
CCCCN(CCCC)CCNC(=O)c1ccc2nc(-c3ccccc3NC(C)=O)c(=O)[nH]c2c1	Pf growth 48h 2.33µM
CCOC(=O)c1cnc(-n2nc(C)cc2C)nc1Oc1ccccc1F	none
O=[N+]([O-])c1cccc(N=Nc2ccc(O)cc2O)c1	HCV inhibitor 1.8µM (no result: Pf growth 48h, Pf growth 96h)
